Assay outcomes (PubChem)
Only some compounds are listed: those with a hit (about 7.5% of all), similar ones and a draw of the others.
Rab9 prom act – qHTS Assay for Rab9 Promoter Activators | 320,000 tested, 2.8% active | Potency, µM (series often up to 9.22 µM), most hits filed as activators | Huh7 Rab9 promoter-luciferase reporter, luminescence, 24 h; further: nearly all actives have a fitted effect of over 60% in size
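Huh7 reporter line, Rab9 promoter upstream of luciferase. Compound exposure 24 h at 37 °C in reduced-serum medium with 10% FBS. Read-out: luminescence.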
FLuc modulator – qHTS profiling assay for firefly luciferase inhibitor/activator using purifed enzyme and Km concentrations of substrates (counterscreen for miR-21 project); 360,000 tested, 6.9% active; AID 588342, 2011; Potency, µM (top dose mostly 57.5 µM), most hits filed as inhibitors; Luciferin 4-monooxygenase (Photinus pyralis), P08659; purified FLuc, Km substrates, luminescence inhibition; further: nearly all actives have a fitted effect of over 55% in size
Target sequence (P08659 whole entry, looked up): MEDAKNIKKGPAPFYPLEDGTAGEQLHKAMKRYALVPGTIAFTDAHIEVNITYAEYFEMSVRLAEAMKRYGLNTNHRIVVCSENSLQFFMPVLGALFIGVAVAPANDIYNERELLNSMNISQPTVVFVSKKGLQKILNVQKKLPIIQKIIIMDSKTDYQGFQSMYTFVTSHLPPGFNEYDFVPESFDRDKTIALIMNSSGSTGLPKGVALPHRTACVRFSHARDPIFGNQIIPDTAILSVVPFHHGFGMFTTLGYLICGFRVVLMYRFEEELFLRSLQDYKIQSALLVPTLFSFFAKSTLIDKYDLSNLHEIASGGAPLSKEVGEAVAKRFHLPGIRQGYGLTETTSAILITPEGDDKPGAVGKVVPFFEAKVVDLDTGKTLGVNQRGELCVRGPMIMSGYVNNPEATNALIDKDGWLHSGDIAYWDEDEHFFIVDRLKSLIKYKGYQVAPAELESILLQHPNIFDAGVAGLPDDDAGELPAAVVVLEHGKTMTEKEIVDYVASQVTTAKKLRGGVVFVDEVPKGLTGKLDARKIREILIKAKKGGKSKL
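Biochemical qHTS of compounds, final roughly 60 µM downward over six points, against 10 nM purified firefly luciferase using Km concentrations of substrates (10 uM D-luciferin, 10 uM ATP) in Tris acetate pH 7.5 buffer; luminescence output.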
SMN2 splice up – qHTS Assay for Enhancers of SMN2 Splice Variant Expression. HEK293 SMN2-luciferase splicing reporter, luminescence, 30-36 h. Potency, µM (titrated, usually from 46.1 µM), actives largely listed as activators. 210,000 tested, 2.8% active. AID 1458, 2008; further: nearly all actives have a fitted effect of over 55% in size
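HEK293 cells carry an SMN2 […]–luciferase reporter in which exon 7 inclusion puts luciferase in frame. Cells were plated 10-12 h before compound addition, then incubated 30-36 h at 37C. ONE-Glo luminescence was read; sodium butyrate at 4.5 mM final served as control.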
ELG1 genotox – qHTS screen for small molecules that induce genotoxicity in human embryonic kidney (HEK293T) cells expressing luciferase-tagged ELG1. HEK293T ELG1-luciferase reporter, luminescence, 16 h. Potency, µM (series often up to 46 µM), actives largely listed as activators. 330,000 tested, 1.3% active; further: nearly all actives have a fitted effect of over 60% in size
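Quantitative HTS format in 1536-well plates. HEK293T ELG1-luciferase reporter cells receive test compound and are incubated 16 hr at 37 °C, 5% CO2; ONE-Glo added, 30 min room temperature, then luminescence read.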
NPC1 prom act – qHTS Assay for NPC1 Promoter Activators | Potency, µM (top dose mostly 9.22 µM), usual class: activators | Huh7 NPC1 promoter luciferase reporter, 24 h | AID 485313, 2010 | 320,000 tested, 2.4% active; further: nearly all actives have a fitted effect of over 60% in size
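Luminescence from an NPC1 promoter-driven luciferase reporter in stably transfected Huh7 cells was measured after 24 h compound treatment at 37 °C, followed by 10 min ambient incubation with luciferase detection reagent.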
Numbers stand for hits; ! = a repeat was not active; [ ] = another dose, or the depositor's remark. The call rests on the fitted dose curve; in most records, active means well fitted curve in the direction sought with a large enough effect; inconclusive means small, poorly fitted or top-dose-only effect, or another doubt; inactive means no such curve, though single readings can be large; an effect the other way counts as inactive or inconclusive.

`Cc1nc(C)c(-c2csc(Nc3ccc(O)c(C(=O)O)c3)n2)s1` gave Rab9 prom act inactive, FLuc modulator 9.5µM, ELG1 genotox inactive and NPC1 prom act inactive.
O=c1cc(-c2cccs2)oc2ccc(Cl)cc12 was read as Rab9 prom act 3.16µM, FLuc modulator 4.78µM, ELG1 genotox inconclusive and NPC1 prom act 3.16µM.
COc1ccc(/C=C2\SC(=O)N(CCNC(=O)Cn3cnnn3)C2=O)cc1 was read as Rab9 prom act 3.2µM, FLuc modulator 12µM, SMN2 splice up 7.9µM, ELG1 genotox 4µM and NPC1 prom act 2.8µM.
Cc1ccnc(NC(=O)c2c(O)c3ccccc3n(C)c2=O)c1 was read as Rab9 prom act 4µM, FLuc modulator 3µM, SMN2 splice up 13µM, ELG1 genotox inconclusive and NPC1 prom act 3.5µM.
Screening Cc1nc2c(sc3nc4c(cc32)COC(C)(C)C4)c(=O)n1Cc1ccccc1 returned Rab9 prom act inconclusive, FLuc modulator 24µM, SMN2 splice up inactive, ELG1 genotox inconclusive and NPC1 prom act inactive.
For O=C(Nc1ccccn1)C(=O)Nc1ccccn1 the results were Rab9 prom act 1.26µM, FLuc modulator 5.36µM, ELG1 genotox 4.61µM and NPC1 prom act 1.41µM.
For COc1ccc(/C=C2/CCc3ccccc3C2=O)cc1CN1CCOCC1 the results were Rab9 prom act inactive, FLuc modulator 9.5µM, SMN2 splice up inactive, ELG1 genotox inactive and NPC1 prom act inactive.
Screening COC(=O)CN(C)C(=O)c1ccc2nc(Cc3cccc(Cl)c3)oc2c1 returned Rab9 prom act 3.5µM, FLuc modulator 24µM, ELG1 genotox inconclusive and NPC1 prom act 2.8µM.
Screening CC(C)(C)c1ccc(C(=O)NC(CC(=O)O)c2ccc(OC3CCCC3)cc2)cc1 (stereo not given) returned Rab9 prom act inactive, FLuc modulator 19µM, ELG1 genotox inactive and NPC1 prom act inactive.
`Cc1ccccc1-n1ncc2c1CC(C)(C)CC2NC(=O)CCC(F)(F)F` (stereo not given) gave Rab9 prom act inactive, FLuc modulator inactive, ELG1 genotox inactive and NPC1 prom act inactive.
For CCc1ccccc1OCC(=O)Nc1ccc(S(N)(=O)=O)cc1 the results were Rab9 prom act inactive, FLuc modulator inactive, SMN2 splice up 35µM, ELG1 genotox inactive and NPC1 prom act inactive.
N#CCCN(Cc1cccnc1)C(=S)NC(=O)C1CC1 was read as Rab9 prom act inactive, FLuc modulator inactive, SMN2 splice up inactive, ELG1 genotox inactive and NPC1 prom act inactive.
Screening C=CCN(CC=C)CCOc1ccc2ccccc2c1 returned Rab9 prom act inactive, FLuc modulator inactive, SMN2 splice up inactive, ELG1 genotox inactive and NPC1 prom act inactive.
Screening CCN(Cc1ccccc1)c1ccc(N=Nc2nn(C)c(C)c2[N+](=O)[O-])cc1 returned Rab9 prom act inactive, FLuc modulator 15.1µM, SMN2 splice up inconclusive, ELG1 genotox inactive and NPC1 prom act inactive.
`C/C(=N/NC(=O)c1ccc2c(c1)OCO2)c1cccc(NC(=O)C(C)(C)C)c1` gave Rab9 prom act inactive, FLuc modulator 17µM, SMN2 splice up inactive, ELG1 genotox inactive and NPC1 prom act inactive.
For Nc1ccc2oc(-c3cccs3)nc2c1 the results were Rab9 prom act 3.5µM, FLuc modulator 12µM, ELG1 genotox 9.2µM and NPC1 prom act 3.2µM.
CC(C)=CC(=O)Nc1ccc(Br)cc1 was read as Rab9 prom act 1.4µM, FLuc modulator 4.8µM, SMN2 splice up 13µM, ELG1 genotox 3.7µM and NPC1 prom act 2.5µM.
`Cc1cc(O)c(C(c2ccc(Cl)cc2)N2CCN(c3ccccc3)CC2)c(=O)n1Cc1ccco1` (stereo not given) gave FLuc modulator inactive.
Cc1cc(C(=O)C(C)Cl)c(C)n1Cc1ccco1 (stereo not given) was read as Rab9 prom act inactive, FLuc modulator inactive, SMN2 splice up inactive, ELG1 genotox inactive and NPC1 prom act inactive.
`Cc1ccc2scc(N3CCCCC3C)c(=O)c2c1` (stereo not given) gave FLuc modulator 0.95µM.
For O=C(Nc1ccccc1C(F)(F)F)c1cc(-c2ccccc2O)on1 the results were Rab9 prom act 3.98µM, FLuc modulator inactive, SMN2 splice up inconclusive, ELG1 genotox inactive and NPC1 prom act inconclusive.
`Cc1c(C(=O)Nc2ccc(Cl)cc2)c2ccccn2c1CCc1ccncc1` gave Rab9 prom act inconclusive, FLuc modulator 3.01µM, SMN2 splice up inactive, ELG1 genotox inactive and NPC1 prom act inconclusive.
COc1ccc(S(=O)(=O)N/N=C\c2ccc3c(c2)OCO3)c(OC)c1 was read as Rab9 prom act inactive, FLuc modulator inactive, ELG1 genotox inactive and NPC1 prom act inactive.
For Cc1cc(C)n2nc(C(=O)Nc3ccc4c(c3)OCO4)cc2n1 the results were Rab9 prom act 3.16µM, FLuc modulator 4.78µM, SMN2 splice up 7.94µM, ELG1 genotox 2.06µM and NPC1 prom act 1.26µM.
Screening COc1ccccc1/C=C\C=N\NC(=O)CCn1nnc2ccccc21 returned Rab9 prom act inactive, FLuc modulator inactive, SMN2 splice up inactive, ELG1 genotox inactive and NPC1 prom act inactive.
`Cc1ccnc(NC(=O)c2ccc(Cl)c(S(=O)(=O)N3CCCC3)c2)c1` gave Rab9 prom act inconclusive, FLuc modulator 19µM, ELG1 genotox inconclusive and NPC1 prom act inconclusive.
For O=C(C1CC1)N1CCN(c2nc3ccccc3s2)CC1 the results were Rab9 prom act 2.2µM, FLuc modulator 21µM, SMN2 splice up inconclusive, ELG1 genotox inconclusive and NPC1 prom act 2.8µM.
For Cc1cc(=O)[nH]c(N/N=C/c2c[nH]c3ccccc23)n1 the results were Rab9 prom act inactive, FLuc modulator inconclusive, ELG1 genotox inactive and NPC1 prom act inactive.
Screening N#Cc1ccc(CSc2ccccn2)c(Cl)c1 returned Rab9 prom act inactive, FLuc modulator inactive, ELG1 genotox inactive and NPC1 prom act inactive.
For COc1ccc(OCC(=O)O/N=C(\N)Cc2cccs2)cc1 the results were Rab9 prom act inactive, FLuc modulator inconclusive, SMN2 splice up inactive[1.84 µM], ELG1 genotox inactive and NPC1 prom act inactive.
Screening COC(=O)N/N=C/c1cc(N=Nc2ccccc2)ccc1O returned Rab9 prom act inactive, FLuc modulator inconclusive, ELG1 genotox inactive and NPC1 prom act inactive.
For CCOc1ccc(N/C=C/C(=O)c2ccc3ccccc3c2)c([N+](=O)[O-])c1 the results were Rab9 prom act 2µM, FLuc modulator 0.849µM, SMN2 splice up 2.51µM, ELG1 genotox inactive and NPC1 prom act 2µM.
Screening COc1ccc(-c2cn3nc(SCC(=O)Nc4cc(C)cc(C)c4)ccc3n2)cc1 returned FLuc modulator 3.8µM.
`O=C(CCN1C(=O)c2ccccc2S1(=O)=O)N1CCN(c2cccc(Cl)c2)CC1` gave Rab9 prom act inactive, FLuc modulator inactive, ELG1 genotox inactive and NPC1 prom act inactive.
Screening COc1ccc(/C=C/C(=O)NC(=S)Nc2ccc(S(N)(=O)=O)cc2)cc1 returned Rab9 prom act inactive, FLuc modulator inactive, ELG1 genotox inactive and NPC1 prom act inactive.
For C=CCn1c(SCc2ccccc2Cl)nnc1-c1sc2nc(C)cc(C)c2c1N the results were Rab9 prom act inactive, FLuc modulator inactive, ELG1 genotox inactive and NPC1 prom act inactive.
